Shiga inhibitor – blocks Shiga toxin action in Vero cells; inhibition, % at 38.7 µM; hit rate 9.2% among 290,000; Vero cells, Shiga toxin protein synthesis inhibition reporter; in the data active = inhibition mostly above about 28%, no sharp cut-off; inactive = mostly below about 43%; also: 0% is about no effect
CHX counter – counter-screen for Shiga toxin inhibitors: cycloheximide protein synthesis inhibition; cell reporter, cycloheximide protein synthesis inhibition counterscreen; AID 2314; max response, %; hit rate 12% among 300,000; in the data active = max response mostly above about 13%, no sharp cut-off; inactive = mostly below about 14%; also: read at 38.3 µM for the half of the compounds with a filed dose; 0% is about no effect
AMA1 RON2 block – inhibitors of Plasmodium falciparum AMA1-RON2 interaction; Potency, µM (highest dose often 58.2 µM), inactives show at the top dose activity change, negative = inhibition, actives largely listed as inhibitors; hit rate 0.2% among 360,000; AlphaScreen AMA1-biotinylated RON2 peptide binding;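 also: potency is read from the fitted curve at half-maximal effect; 0% = vehicle wells and -100% = peptide control; nearly all actives have a fitted effect of over 45% in size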
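AMA1 (3D7) with his tag at 25 nM final met compounds first, then biotinylated RON2 peptide at 25 nM; detection used donor plus acceptor beads, 10 µg/mL apiece, read by AlphaScreen after 30 min at room temperature.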
HCV inh – inhibitors of hepatitis C virus infection; Huh7.5.1 HCVcc-Cre infection, luciferase reporter, 44 h; Potency, µM (top dose mostly 41.8 µM), for the others: top-dose activity change, negative = inhibition, hits mostly inhibitors; hit rate 3.4% among 340,000; also: potency is read from the fitted curve at half-maximal effect; % is scaled to controls: 0 for no effect and ±100 for the full control effect
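A cell-based infection assay in which seeded cells (1,000 per well) receive test compound after 4 h, are inoculated with HCVcc-Cre at approximately 0.5 moi, and are incubated 44 h before luminescence detection.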
Pf growth 96h – inhibits malaria parasite growth, 96 h; hit rate 6.9% among 320,000; Potency, µM (series often up to 28.7 µM), for inactives: at the highest dose activity change, negative = inhibition, actives largely listed as inhibitors; P. falciparum luciferase reporter growth, 96 h; also: potency is read from the fitted curve at half-maximal effect; % is scaled to controls: 0 for no effect and ±100 for the full control effect
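P. falciparum expressing integrated firefly luciferase grown in erythrocytes (2% hematocrit, 0.05% parasitemia final) with compounds for 96 hours at 37 C, 5% CO2. Growth inhibition read as loss of luminescence after adding luciferase detection reagent.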
Pf growth 48h – P. falciparum growth inhibition at 48 hours (one generation); P. falciparum luciferase growth in erythrocytes, 48 h; Potency, µM (series often up to 28.7 µM), inactives show at the highest dose activity change, negative = inhibition, most hits filed as inhibitors; hit rate 5.9% among 310,000; also: potency is read from the fitted curve at half-maximal effect; % is scaled to controls: 0 for no effect and ±100 for the full control effect
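Luciferase-expressing parasites in RBCs, 2% Hct / 0.1% parasitemia final; RPMI 1640 + 0.5% Albumax; 37 C, 5% CO2, one generation; luminescence read-out, lower signal = inhibition.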
* marks the source's active call; other numbers are inactive results; ? = inconclusive; . = no result shown; + = active, no number; [ ] = dose if it differs, or a comment. A selection: hits, their analogues and other compounds. The true share with any hit is near 21%. Unless noted, calls follow the shape of the dose curve; as a rule, active = well fitted curve in the direction sought with a large enough effect; inconclusive = small, poorly fitted or top-dose-only effect, or another doubt; inactive = no such curve, though single readings can be large; an effect the other way counts as inactive or inconclusive.

SMILES	Shiga inhibitor	CHX counter	AMA1 RON2 block	HCV inh	Pf growth 96h	Pf growth 48h
COc1ccccc1-c1cccc(-c2nc(C(=O)Nc3nccs3)cc3c2[C@@H](CCO)N(C(=O)CC2CC2)C3)c1	.	.	85.6%	.	.	.
CCc1nc2c(OCc3ccc(F)c(F)c3)cccn2c1N(C)C(=O)c1ccncc1	.	.	0.1%	.	.	.
COc1ccc(OC)c(NC(=O)c2cnn(-c3ccccc3)c2C)c1	27.4	8.3	-4.0%	-6.9%	?	?
CCN(CC(=O)N1CCCCCC1)S(=O)(=O)c1ccc(Cl)cc1	-2.3	-1.5	-5.3%	12.4%	18.7%	?
O=C(OCc1ccccc1)c1ccccc1O	.	.	51.9%	4.3%	.	.
Cc1ccc(N2C(=O)C(F)(F)C2c2ccccc2)cc1 (configuration not stated)	26.1	-0.7	41.9%	5.3%	0.0%	-10.1%
COc1ccc(Nc2nc(NC(C)(C)C)nc(N3CCCC3)n2)c(OC)c1	-2.3	-4.3	?	5.62µM*	4.65µM*	.
COc1cccc(OCc2cc(C(=O)N3CCCC3c3ccccn3)no2)c1 (configuration not stated)	61.7*	70.4*	-4.6%	-7.3%	11.9%	12.6%
N#Cc1nc(-c2ccc(OCc3ccccc3)cc2)oc1NCCCn1ccnc1	11.3	-1.1	5.8%	?	14.8%[5.75 µM]	2.94µM*
COC(=O)c1ccc(NC(=O)CSc2nnc(COc3ccc4c(c3)CCCC4)o2)cc1	-17.2	3.4	3.0%	17.2%	1.85µM*	-6.6%
Cc1ccc(C(=O)Nc2ncc(Cc3ccc(F)cc3)s2)o1	156.4*	41.4*	0.6%	-25.7%	?	16.7%
COC(=O)CSc1nc2c(c(-c3ccc(C)o3)c1C#N)CCCC2	-22.8	1.2	-9.6%	5.62µM*	17.5%	-8.4%
COC(=O)[C@H](CC(C)C)NC(=O)c1cc2c(cn1)[nH]c1ccccc12	-4.6	-2.2	0.0%	?	-26.2%	?
CCCC(=O)Nc1cc(C)c(NC(=O)c2ccco2)cn1	.	9.0	11.6%	4.8%	-8.1%	-3.5%
COC(=O)c1ccccc1S(=O)(=O)N1CCC(C(=O)OCC(=O)c2ccccc2OC)CC1	.	.	-22.2%	-4.3%	?	10.4µM*
CCN1CCN(C(=O)c2ccc(N3CC4CC(C3)c3cccc(=O)n3C4)c([N+](=O)[O-])c2)CC1 (configuration not stated)	-1.1	-5.1	-0.9%	14.2%	?	0.9%
CCCCCCCCCCCCCC[C@@H](O)[C@@H](O)[C@@H](N)CO	-18.4	4.3	.	.	.	.
CC(C)(C)OC(=O)N1CCC(NC(=O)c2nc[nH]c2C(=O)NCC(=O)OCc2ccccc2)CC1	6.8	-1.2	157.8%	-8.5%	39.8%	-0.3%
CC(=O)N1CCCC(C(=O)c2ccc(Oc3ccccc3)cc2)C1 (configuration not stated)	57.3*	33.7*	-13.3%	-1.2%	?	-17.7%
CCc1nc(N2CCN(C(C)=O)CC2)c(C#N)c2c1COC(C)(C)C2	-5.3	1.3	-6.3%	-3.2%	?	-21.4%
O=C(O)c1cccc(NC(=O)c2ccccc2NC(=O)c2ccccc2F)c1	-6.4	-2.6	-4.9%	0.891µM*	-10.6%	25.3%
CN(C(=O)c1ccco1)c1nc(CC(=O)Nc2ccccc2)cs1	+	17.6	-5.5%	-19.1%	-3.2%	14.5%
CCN(CC)C(=O)Cn1c(=O)c2ccccc2n2c(=S)sc(-c3cccc(C)c3)c12	-0.5	-3.6	-0.3%	0.562µM*	2.08µM*	?
COc1ccc(NC(=O)C#Cc2ccccc2)cc1	86.0*	55.0*	-0.2%	-28.8%	?	-13.2%
CCOC(=O)N1N=C(c2ccccc2)CC1(O)C(F)(F)F (configuration not stated)	101.1*	49.3*	-12.4%	-5.3%	149.7%	123.8%
SMILES	Shiga inhibitor	CHX counter	AMA1 RON2 block	HCV inh	Pf growth 96h	Pf growth 48h
O=C(Nc1ccc(NC(=O)c2cccs2)cc1)c1cccs1	82.7*	42.6*	-0.3%	9.1%	13.3%	58.6%
CCOC(=O)C1(C)CCN1C(=O)c1cncc(Br)c1 (configuration not stated)	.	.	1.2%	.	.	.
O=C(Nc1cccc(S(=O)(=O)N2CCCCC2)c1)C1CCCC1	.	.	-2.2%	-2.0%	?	?
Cc1cc(NC(=S)NC(=O)C2CC2)ccc1Br	127.8*	51.4*	22.3%	-16.2%	-8.6%	7.4%
O=C(C1=C(O)C(=O)N(c2ccccc2)C1c1ccc([N+](=O)[O-])cc1)c1cccs1 (configuration not stated)	-8.5	-2.2	6.5%	10.0%	67.3%	-1.2%
O=Cc1ccc(OC(=O)Cc2ccc(F)cc2)cc1	.	1.3	.	.	2.7%	?
COc1cc(NC(=O)c2cccs2)c(OC)cc1NC(=O)c1cccs1	.	.	-4.7%	-11.9%	.	.
COc1ccc(-c2ccnc3nc(N4CCN(c5ccccc5)CC4)nn23)cc1	-2.7	4.5	-2.3%	?	9.28µM*	?
O=C1C(N2CCOCC2)=C(n2nnc3ccccc32)C(=O)c2ccccc21	26.4	45.2*	?	7.08µM*	2.33µM*	.
C=CCc1cccc(CNc2cnc3ccccc3c2)c1O	20.5*	17.2*	0.0%	7.94µM*	-3.2%	?
COc1ccccc1NC(=O)c1sc2nc(C)cc(C)c2c1N	.	.	-1.9%	7.3%	.	.
O=C1c2ccccc2C(=Cc2cccnc2)c2ccccc21	.	.	14.6%	.	.	.
Cc1cc(Br)ccc1NC(=O)CN(C)C(=O)c1cc([N+](=O)[O-])ccc1N1CCOCC1	.	.	14.3%	-22.4%	?	9.6%
Cc1ccccc1C(=O)N1[C@@H](C(C)C)COc2cc(Br)ccc2S1(=O)=O	.	.	-3.5%	-10.2%	.	.
O=c1cc(N2CCc3ccccc3C2)[nH]c(=O)n1-c1ccc(Br)cc1	12.3	1.4	-1.6%	25.5%	7.38µM*	20.7%
CSc1nc2ccc(NC(=O)C3=NNC(=O)CC3)cc2s1	46.6	16.5*	-2.5%	-20.3%	9.7%	0.0%
CC(=O)Nc1ccc(S(=O)(=O)N(C)c2ccc(OCC(=O)NCCc3ccccc3F)cc2)cc1	.	.	-4.0%	?	.	.
Cc1cc(C)cc(NC(=O)COC(=O)COc2ccc(N(C)S(=O)(=O)c3cccs3)cc2)c1	.	.	-5.1%	30.2%	.	.
CC(C)C[C@H](NC(=O)[C@@H]1CCCN1C(=O)[C@H](Cc1ccccc1)NC(=O)[C@H](C)NC(=O)[C@H](CCC(=O)O)NC(=O)[C@H](C)NC(=O)[C@H](CO)NC(=O)[C@H](CCC(=O)O)NC(=O)[C@H](CC(=O)O)NC(=O)[C@H](CCC(=O)O)NC(=O)[C@H](C)NC(=O)CNC(=O)[C@H](CC(N)=O)NC(=O)[C@@H]1CCCN1C(=O)[C@H](Cc1ccc(O)cc1)NC(=O)[C@@H](NC(=O)[C@H](CCCCN)NC(=O)[C@@H](NC(=O)[C@@H]1CCCN1C(=O)[C@@H](N)CCCNC(=N)N)C(C)C)C(C)C)C(=O)N[C@@H](CCC(=O)O)C(=O)N[C@@H](Cc1ccccc1)C(=O)O	6.6	-5.8	.	.	.	.

Source: PubChem
